DAX1 inh-1: inhibitors of human orphan nuclear receptor DAX1 (NR0B1) | P51843 | 0.99% of 340,000 active | HEK293 Gal4-DAX1 luciferase reporter, luminescence | inhibition, % at 6.75 µM | AID 504766;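 active = inhibition above the mean over all tested compounds plus 3 SD, cut at about 4.2% in these data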;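 also: 0% = DAX1-transfected cells with DMSO and 100% = empty-vector control cells with DMSO; inhibition shows as a rise in luminescence from relieved DAX1 repression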
hgDAF12 agonist: agonists of H. glycines DAF-12 nuclear receptor; activation, % at 6.8 µM; HEK293 GAL4-hgDAF12 UAS-luciferase reporter, agonist luminescence; normalized to butyrate control; 1.8% of 370,000 active;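 active = activation above a cutoff set at the mean of all screened compounds plus 3 SD, cut at about 10% in these data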;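 also: 0% = DMSO wells and 100% = sodium butyrate wells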
ssDAF12 agonist: S. stercoralis DAF-12 activation, primary screen; 1% of 370,000 active; HEK293 ssDAF-12/GRIP1 lit1-tk-luc reporter, luminescence; % of 3 µM dafachronic acid response; AID 652126; activation, % at 6.8 µM;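 active = activation above the mean over all tested compounds plus 3 SD, cut at about 0.9% in these data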;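 also: 0% = DMSO-only wells and 100% = 3 µM delta7-dafachronic acid wells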
DAX1 inh-2: DAX1 (NR0B1) inhibition, primary screen. inhibition, % at 6.8 µM. 1.1% of 370,000 active. HEK293T StAR-luciferase reporter, SF-1/DAX-1 repression relief;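 active = inhibition above the mean over all tested compounds plus 3 SD, cut at about 3.6% in these data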;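 also: 0% = DAX-1 cells with DMSO and 100% = cells lacking DAX-1 with DMSO; higher inhibition means more luminescence from relief of DAX-1 repression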
hcDAF-12 act: activates DAF-12 receptor from parasite H. contortus. AID 652067. HEK293 hcDAF-12 lit1-tk-luc reporter, luminescence; 0% DMSO, 100% Δ7-dafachronic acid. 1.4% of 370,000 active. activation, % at 6.8 µM;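 active = activation above the mean of all tested compounds plus 3 SD, cut at about 5.5% in these data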;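 also: 100% = response to 3 µM Δ7-dafachronic acid high control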
DAX1 conf: confirmation of human DAX1 (NR0B1) inhibitors; shares compounds with DAX1 inh-2; HEK293T StAR-promoter luciferase reporter, SF-1/DAX-1 repression; inhibition, % at 6.8 µM; 87% of 2,400 active; AID 652134;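 active = inhibition above the average of every tested compound plus 3 SD, cut at about 3.8% in these data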;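 also: 0% = DAX-1 cells with DMSO and 100% = no DAX-1 control cells with DMSO; active compounds raise luminescence by relieving repression of the StAR reporter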
Target sequence (P51843 whole entry, looked up): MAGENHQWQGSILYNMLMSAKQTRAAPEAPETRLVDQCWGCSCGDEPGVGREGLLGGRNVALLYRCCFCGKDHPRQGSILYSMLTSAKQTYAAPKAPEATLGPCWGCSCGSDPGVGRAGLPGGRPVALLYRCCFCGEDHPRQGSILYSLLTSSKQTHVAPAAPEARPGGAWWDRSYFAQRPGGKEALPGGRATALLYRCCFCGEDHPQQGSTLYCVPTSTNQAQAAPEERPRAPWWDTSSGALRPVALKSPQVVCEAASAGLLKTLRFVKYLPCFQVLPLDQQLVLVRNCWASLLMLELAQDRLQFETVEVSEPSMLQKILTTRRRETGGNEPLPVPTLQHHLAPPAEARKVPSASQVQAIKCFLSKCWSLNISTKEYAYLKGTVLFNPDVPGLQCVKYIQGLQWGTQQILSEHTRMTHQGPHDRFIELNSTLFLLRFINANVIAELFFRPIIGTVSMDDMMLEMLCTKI
SF1 mutant ctr: nonselective inhibitor or artifact in SF-1 mutant DAX1 counter-screen; shares compounds with DAX1 inh-2; HEK293 StAR-luciferase, SF-1 AF2 mutant, luminescence; inhibition, % at 6.8 µM; 78% of 2,400 active; AID 652136;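 active = inhibition above the mean of all tested compounds plus 3 SD, cut at about 3% in these data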;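 also: 0% = DAX-1 transfected cells with DMSO and 100% = cells without DAX-1 with DMSO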
Numbers without * were called inactive; x = not tested or not shown. In the library only some 4.1% were active in any assay of this set; here they are far more common.

SMILES	DAX1 inh-1	hgDAF12 agonist	ssDAF12 agonist	DAX1 inh-2	hcDAF-12 act	DAX1 conf	SF1 mutant ctr
Cc1cc(-c2ccc(F)cc2)nc2cc(C(N)=O)nn12	0	1	-1	-1	-3	x	x
CSc1nc2ccc(NC(=O)c3ccc(=O)[nH]c3)cc2s1	-2	0	-1	0	0	x	x
COC(=O)N1C[C@@H]2Oc3nccnc3O[C@@H]2C[C@@H]1c1ccccc1Br	x	0	-1	0	0	x	x
COc1ccc(C(=O)Nc2ccc3c(c2)n(C)c(=O)n3C)cc1OC	2	1	-1	0	-1	x	x
CC(C)Cn1cc(C(=O)NCCCN2CCCC2=O)c2c3ccccc3n(C)c2c1=O	1	-1	-1	0	1	x	x
CCOc1ccc(-c2cc(C(=O)Nc3ccc(F)cc3)[nH]n2)c(C)c1	x	12*	0	7.4*	3	10*	6.7*
NC1=NC(=Nc2cccc(Cl)c2)c2ccccc21	1	-3	-1	-1	-2	x	x
COC(=O)c1ccccc1NC(=O)Nc1ccc(C(=O)N2CCCC2)cc1	-2	-3	-1	-1	0	x	x
O=S(=O)(c1ccccc1)N1CCN(CCO)CC1	0	1	-1	0	0	x	x
CCc1ccc(OCC(=O)O/N=C(\N)c2ccncc2)c(Br)c1	2	12*	0	7.6*	5	7.0*	4.8*
CCc1ncc(C(O)c2ccc(Cl)cc2)n1Cc1ccccc1 (stereo not drawn)	-1	-5	-1	-3	-2	x	x
CCOC(=O)c1c(C)oc2ccc(O)c(CN(C)C)c12	2	-2	-1	1	-1	x	x
Cc1ccc(S(=O)(=O)Nc2cccc(C(=O)NCC3(N4CCCCC4)CCCCC3)c2)cc1F	0	-1	-1	6.2*	1	4.6*	3.8*
N#Cc1cccnc1Nc1ccc(Cl)cc1	-2	0	0	0	3	x	x
C/C(=N\NC(=O)CN1CCN(c2ccc(F)cc2)CC1)c1ccco1	-2	2	-1	0	2	x	x
Cc1cc(NC(=O)c2c(F)cccc2Cl)n(-c2nc3ccccc3[nH]2)n1	1	0	-1	-1	-1	x	x
Clc1ccc(/C=N/Nc2nc(Cl)nc3ccccc23)cc1	4	10	-1	2	4	x	x
CC(C)N1CCN(Cc2ccc(-c3ccccc3)cc2)CC1CCO (stereo not drawn)	1	-2	-2	0	-1	x	x
CCNC(=O)C1(C)CCCN(C(=O)c2ccnc(Cl)c2)C1 (stereo not drawn)	x	0	-1	-1	0	x	x
O=C(Nc1ccc2c(c1)OCCO2)c1cc2sccc2n1Cc1ccccc1	-2	-9	-2	-3	-5	x	x
Cc1ccc2nc(-c3ccccc3)c(Cc3ccccc3C(F)(F)F)n2c1	x	9	0	4.7*	4	3.8*	3.8*
N/C(=N\OC(=O)c1cccc(C(F)(F)F)c1)c1cnccn1	1	11*	0	5.2*	4	7.3*	5.9*
Cc1cc2ccccc2n1CCNC(=O)c1ccccc1	-1	1	0	1	4	x	x
Cc1ccc(NC(=O)c2ccc(OCC3CCCO3)cc2)nc1 (stereo not drawn)	0	12*	0	8.3*	3	6.7*	3.3*
Cc1ccc(C2=NNC(c3cccc(F)c3)S2)cc1 (stereo not drawn)	-2	17*	1.6*	9.5*	14*	11*	5.2*
SMILES	DAX1 inh-1	hgDAF12 agonist	ssDAF12 agonist	DAX1 inh-2	hcDAF-12 act	DAX1 conf	SF1 mutant ctr
COc1ccc(/C=C2\Sc3ccc(C(=O)NCCCN4CCCC4)cc3N(C)C2=O)cc1OC	1	2	-1	4.6*	-1	6.0*	0
CN[C@H]1CCc2cc(OC)c(OC)c(OC)c2-c2ccc(OC)c(=O)cc21	0	-3	0	6.8*	0	19*	-8
O=C(NC1CCCCC1)c1ccc2ccccc2c1	4.8*	6	-1	5.8*	3	7.5*	5.1*
COC(=O)CCc1c(C)c(C(=O)c2cc(OC)c(OC)c(OC)c2)c2ccccn12	1	-3	-1	-1	-2	x	x
CCN(C(=O)C1CCCN(c2nnc(-n3cccc3)s2)C1)c1ccccc1C (stereo not drawn)	x	2	-1	-2	-2	x	x
O=C(Nc1ccc(Cl)cc1)N1CCC(c2ccccc2)C1 (stereo not drawn)	6.8*	12*	1	5.6*	3	12*	6.6*
COc1ccc(C)c2sc(N(CCCN(C)C)C(=O)c3ccc(S(=O)(=O)N4CCc5ccccc5C4)cc3)nc12	1	4	-1	5.2*	1	-1	-2
CCOC(=O)[C@]12CCCC=C1N(Cc1ccc3c(c1)OCO3)C(=O)[C@H](CC(=O)NCc1cccc3ccccc13)C2	x	3	-1	6.2*	-1	0	2
N#Cc1ccc2nc(-c3ccc(CN4CCC5(CC4)CNc4ccccc45)cc3)c(-c3ccccc3)nc2c1	x	0	-1	-1	-1	x	x
O=C(N[C@H](C(=O)N1CCC[C@H]1C(=O)NC1CCCC1)c1ccccc1)c1ccccc1	x	0	-1	0	4	x	x
COc1cc(/C=C(\C#N)C(=O)Nc2ccccc2F)ccc1OCCN1CCOCC1	0	4	-1	4.5*	3	5.0*	2
Cc1cc(C)cc(C(=O)Nc2ccc(NC(=O)Cc3ccccc3)cc2)c1	1	0	-2	0	-2	x	x
Cc1csc(NC(=O)c2cc(C)on2)n1	1	6	0	7.0*	0	6.8*	5.9*
Cc1cc(NC(=O)CSc2ccc(-c3ccc(Br)cc3)nn2)no1	1	7	0	5.3*	3	0	0
Cc1ccc2nc(SCC(=O)N3CCCC3)[nH]c2c1	3	10	0	4.8*	4	12*	6.1*
COCCNC(=O)c1[nH]c(C(F)(F)F)nc1-c1ccccc1	x	0	-1	-1	0	x	x
Cc1ccc(-c2csc(/C(C#N)=C(\O)CCl)n2)cc1	0	12*	-2	5.1*	1	3	2

Source: PubChem (The Scripps Research Institute Molecular Screening Center)
